Records with an inconclusive call do not appear. Where a call stands in place of a potency, no number is given. Calls of active or inactive are those of the source. The call rests on the fitted dose curve; in most records, active means well fitted inhibition curve with a large enough effect; inconclusive means small, poorly fitted or top-dose-only effect; inactive means flat fitted curve, though single readings scatter.
Assays:
Experiment in all cases: qHTS profiling for inhibitors of Plasmodium falciparum proliferation (AID 504749); further: nearly all actives have a fitted effect of over 60% in size
Conditions in all cases: P. falciparum in erythrocytes, SYBR Green DNA, 72 h; series mostly up to 28.7 µM
DIV14 = system: DIV14
Summary of the method: (§1)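 P. falciparum-infected erythrocytes (0.3% parasitemia, 2.5% hematocrit final) were exposed to compounds for 72 h at 37 C in 5% CO2, then lysed with SYBR Green buffer overnight at room temperature; parasite DNA fluorescence was normalized to artemisinin and DMSO controls.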

DIV17 = system: DIV17
Summary of the method: as §1

Dd2 = system: Dd2
Summary of the method: as §1

ECU = system: ECU
Summary of the method: as §1

GB4 = system: GB4
Summary of the method: as §1

ICS = system: ICS
Summary of the method: as §1

N140 = system: N140
Summary of the method: as §1

P93_24 = system: P93_24
Summary of the method: as §1

TAB109 = system: TAB109
Summary of the method: as §1

TAB113 = system: TAB113
Summary of the method: as §1

DIV30 = system: DIV30
Summary of the method: as §1

FAB9 = system: FAB9
Summary of the method: as §1

PC26 = system: PC26
Summary of the method: as §1

PC49 = system: PC49
Summary of the method: as §1

HB3 = system: HB3
Summary of the method: as §1

JCK = system: JCK
Summary of the method: as §1

P94_40 = system: P94_40
Summary of the method: as §1

PAD = system: PAD
Summary of the method: as §1

PC15 = system: PC15
Summary of the method: as §1

SC27B = system: SC27B
Summary of the method: as §1
Potency means the concentration at half of the fitted maximal effect.

Compound | Potency (DIV14) | Potency (DIV17) | Potency (Dd2) | Potency (ECU) | Potency (GB4) | Potency (ICS) | Potency (N140) | Potency (P93_24) | Potency (TAB109) | Potency (TAB113) | Potency (DIV30) | Potency (FAB9) | Potency (PC26) | Potency (PC49) | Potency (HB3) | Potency (JCK) | Potency (P94_40) | Potency (PAD) | Potency (PC15) | Potency (SC27B)
COc1cc(C(=O)OCCCN2CCCN(CCCOC(=O)c3cc(OC)c(OC)c(OC)c3)CC2)cc(OC)c1OC | 9.53 µM (active) | 12 µM (active) | 12.6 µM (active) | 8.91 µM (active) | 13.5 µM (active) | 8.91 µM (active) | 12.6 µM (active) | 10 µM (active) | 11.2 µM (active) | 11.2 µM (active) | – | – | – | – | – | – | – | – | – | –
COCCOC(=O)C1=C(C)NC(C)=C(C(=O)OC(C)C)C1c1cccc([N+](=O)[O-])c1 (stereo not given) | 13.5 µM (active) | 13.5 µM (active) | – | – | – | 7.08 µM (active) | 12.6 µM (active) | – | – | – | 12 µM (active) | inactive | 12 µM (active) | inactive | – | – | – | – | – | –
CC(C)(Oc1ccc(CCNC(=O)c2ccc(Cl)cc2)cc1)C(=O)O | inactive | inactive | inactive | inactive | inactive | inactive | inactive | inactive | inactive | inactive | inactive | inactive | – | inactive | inactive | inactive | inactive | inactive | inactive | inactive
C[C@]12CCC(=O)C=C1CC[C@@H]1[C@@H]2CC[C@@]2(C)[C@H]1CC[C@]2(O)C(=O)CO | inactive | inactive | inactive | inactive | inactive | – | inactive | inactive | inactive | inactive | inactive | inactive | – | inactive | inactive | inactive | inactive | inactive | inactive | inactive
CCCOc1ccccc1-c1nc2n[nH]nc2c(=O)[nH]1 | inactive | inactive | inactive | inactive | inactive | – | inactive | inactive | inactive | inactive | inactive | inactive | inactive | inactive | inactive | inactive | inactive | inactive | inactive | inactive
CN1C[C@H](C(=O)N[C@]2(C)O[C@@]3(O)[C@@H]4CCCN4C(=O)[C@H](Cc4ccccc4)N3C2=O)C[C@@H]2c3cccc4[nH]cc(c34)C[C@H]21 | 0.675 µM (active) | 0.426 µM (active) | – | – | 6.01 µM (active) | – | – | – | – | – | 0.757 µM (active) | – | 1.2 µM (active) | – | – | – | – | – | – | –
OCCN1CCN(CCCN2c3ccccc3C=Cc3ccccc32)CC1 | 1.2 µM (active) | 1.69 µM (active) | 4.47 µM (active) | 2.82 µM (active) | 6.75 µM (active) | 4.47 µM (active) | 3.55 µM (active) | 7.94 µM (active) | 7.94 µM (active) | 6.31 µM (active) | 6.75 µM (active) | – | 4.78 µM (active) | 1.41 µM (active) | 8.91 µM (active) | – | 5.01 µM (active) | 3.55 µM (active) | 2.24 µM (active) | 7.94 µM (active)
CC1=NS(=O)(=O)c2cc(Cl)ccc2N1 | inactive | inactive | – | inactive | inactive | inactive | inactive | – | – | inactive | inactive | inactive | inactive | – | – | – | – | inactive | – | inactive
CC(C)NNC(=O)c1ccncc1 | inactive | inactive | inactive | inactive | inactive | inactive | – | inactive | – | inactive | inactive | inactive | inactive | inactive | inactive | inactive | inactive | inactive | inactive | inactive
O=C1NCN(c2ccccc2)C12CCN(CCCC(c1ccc(F)cc1)c1ccc(F)cc1)CC2 | 7.57 µM (active) | 6.75 µM (active) | 5.01 µM (active) | 5.62 µM (active) | 6.75 µM (active) | 3.98 µM (active) | 5.62 µM (active) | 4.47 µM (active) | 6.31 µM (active) | 12.6 µM (active) | – | inactive | – | – | 7.08 µM (active) | – | 5.62 µM (active) | 5.01 µM (active) | 11.2 µM (active) | 8.91 µM (active)
CCOC(=O)C1=C(C)NC(C)=C(C(=O)OC)C1c1cccc(Cl)c1Cl (stereo not given) | inactive | inactive | inactive | inactive | inactive | – | inactive | inactive | inactive | inactive | inactive | inactive | – | inactive | inactive | inactive | inactive | inactive | inactive | –
CC1=C(C)C(=O)C(CCCCC#CCCCC#CCO)=C(C)C1=O | 5.36 µM (active) | 6.01 µM (active) | – | 2.82 µM (active) | 7.57 µM (active) | 2.24 µM (active) | 7.94 µM (active) | 5.01 µM (active) | – | 7.94 µM (active) | 7.57 µM (active) | inactive | 7.57 µM (active) | inactive | – | – | 8.91 µM (active) | 4.47 µM (active) | 8.91 µM (active) | 7.08 µM (active)
NCCCNCCSP(=O)(O)O | inactive | inactive | inactive | inactive | inactive | inactive | inactive | inactive | inactive | inactive | inactive | inactive | inactive | inactive | inactive | inactive | inactive | inactive | inactive | inactive
Cc1cc(C)c(/C=C2\C(=O)Nc3ccccc32)[nH]1 | inactive | inactive | inactive | inactive | inactive | – | inactive | inactive | inactive | inactive | inactive | inactive | inactive | inactive | inactive | inactive | inactive | inactive | inactive | inactive
Cc1ccc(S(=O)(=O)NC(=O)NN2CCCCCC2)cc1 | inactive | inactive | inactive | inactive | inactive | inactive | inactive | inactive | inactive | inactive | inactive | inactive | inactive | inactive | inactive | inactive | – | inactive | inactive | inactive
CCCC(C(=O)OCCN(CC)CC)(c1ccccc1)c1ccccc1 | 8.49 µM (active) | 7.57 µM (active) | 14.1 µM (active) | 10 µM (active) | 10.7 µM (active) | 5.62 µM (active) | – | – | 11.2 µM (active) | 10 µM (active) | 13.5 µM (active) | – | 12 µM (active) | 7.08 µM (active) | – | – | – | 11.2 µM (active) | 10 µM (active) | –
CNC1(C)C2CCC(C2)C1(C)C (stereo not given) | inactive | inactive | – | inactive | 10.7 µM (active) | inactive | inactive | inactive | inactive | inactive | inactive | inactive | inactive | inactive | inactive | inactive | inactive | inactive | inactive | inactive
Cc1ccc(=O)n(-c2ccccc2)c1 | inactive | inactive | inactive | inactive | inactive | inactive | inactive | inactive | inactive | inactive | inactive | inactive | inactive | inactive | inactive | inactive | inactive | – | inactive | inactive
C=CCc1ccccc1OCC(O)CNC(C)C (stereo not given) | 8.49 µM (active) | 8.49 µM (active) | 7.94 µM (active) | – | 7.57 µM (active) | 11.2 µM (active) | 11.2 µM (active) | 4.47 µM (active) | – | – | – | inactive | – | inactive | – | – | 12.6 µM (active) | – | – | –
C[C@H](CS)C(=O)N1CCC[C@H]1C(=O)O | inactive | inactive | inactive | inactive | inactive | inactive | inactive | inactive | inactive | inactive | inactive | inactive | inactive | inactive | inactive | inactive | inactive | inactive | inactive | inactive
CN(C)CCN(Cc1cccs1)c1ccccn1 | 6.75 µM (active) | 6.01 µM (active) | 3.98 µM (active) | inactive | 3.79 µM (active) | – | 11.2 µM (active) | 7.94 µM (active) | 4.47 µM (active) | – | – | inactive | – | 10 µM (active) | inactive | – | 10 µM (active) | – | – | –
COC(=O)[C@H]1[C@H]2C[C@@H]3c4[nH]c5cc(OC)ccc5c4CCN3C[C@H]2C[C@@H](OC(=O)c2cc(OC)c(OC)c(OC)c2)[C@@H]1OC | 1.69 µM (active) | 1.51 µM (active) | 12.6 µM (active) | 5.01 µM (active) | 13.5 µM (active) | 3.55 µM (active) | 3.98 µM (active) | 10 µM (active) | 8.91 µM (active) | 5.62 µM (active) | 1.07 µM (active) | – | 2.13 µM (active) | 7.94 µM (active) | 11.2 µM (active) | – | 7.94 µM (active) | 2 µM (active) | 11.2 µM (active) | 7.08 µM (active)
NC(=O)N1c2ccccc2C=Cc2ccccc21 | inactive | inactive | inactive | inactive | inactive | inactive | inactive | inactive | inactive | inactive | inactive | inactive | inactive | inactive | inactive | inactive | – | inactive | inactive | inactive
O=C(CCCN1CCC(O)(c2cccc(C(F)(F)F)c2)CC1)c1ccc(F)cc1 | 6.75 µM (active) | 13.5 µM (active) | 5.62 µM (active) | 2.24 µM (active) | 6.01 µM (active) | 5.01 µM (active) | 7.94 µM (active) | 10 µM (active) | 8.91 µM (active) | 12.6 µM (active) | – | – | – | 7.94 µM (active) | 12.6 µM (active) | 12.6 µM (active) | 8.91 µM (active) | 10 µM (active) | – | 11.2 µM (active)

Source: PubChem BioAssay (NCATS)
